Measurements as given in PubChem BioAssay AID1347416 (National Center for Advancing Translational Sciences (NCATS), 2020).
The campaign covered roughly 4,100 compounds. About 1,600 (39%) were called active. Another 25% or so got no clear call; they are omitted. The list shows a part of the results. Unmarked numbers belong to inactive results. The call rests on the fitted dose curve; in most records, active means well fitted inhibition curve with a large enough effect; inconclusive means small, poorly fitted or top-dose-only effect; inactive means no such curve, though single readings can be large or run the other way.

Experiment: qHTS Validation assay for Inhibitors of Plasmodium falciparum Dd2 growth in vitro; further: nearly all actives have a fitted effect of over 70% in size
Settings: P. falciparum Dd2 in RBCs, SYBR Green growth, 72 h; series mostly up to 28.7 µM; activity change, negative = inhibition: at the top concentration
In short: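 P. falciparum Dd2-infected red blood cells (2.5% hematocrit, 0.3% parasitemia) grown 72 h at 37 °C under 5% O2 with compounds in a titration, 29 uM to 0.5 nM final. Growth read as SYBR Green-1 fluorescence after ~16 h lysis; artesunate 300 nM as positive control.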
On the % scale 0 is the no-effect control and ±100 the full control effect; potency means the concentration at half of the fitted maximal effect.

Row | SMILES | Potency | activity change, negative = inhibition
1 | Cc1ccccc1-c1cc(C(=O)N2CCC3(CC2)CC(O)CCO3)[nH]n1 (stereo not given) |  | 14.5%
2 | O=C(NC1CCCN(c2cc(-c3ccccc3)[nH]n2)C1)c1cc(F)ccc1F (stereo not given) |  | -3.71%
3 | Cc1cc(CN2CCC(CO)(Cc3ccccc3Cl)CC2)cc(C)c1O | 16.8 µM (active) | 
4 | COCCNc1cc(N2CCN(C3CCCCC3)CC2)c2noc3c2c1C(=O)c1ccccc1-3 | 15 µM (active) | 
5 | O=C(NCc1nnc2ccc(-c3ccccc3)nn12)c1cc(Cl)ccc1F |  | -3.02%
6 | COc1cccc(CN2CCc3c(cc(C(=O)NCc4ccccn4)n3C)C2)c1 | 15 µM (active) | 
7 | CCOC(=O)N1CCc2c(sc3nc4n(c(=O)c23)N=C(c2ccc(OC)cc2)CS4)C1 |  | 5.6%
8 | Cc1ccc2oc(=O)c3cnn(CC(=O)Nc4cccc(C(F)(F)F)c4)c3c2c1 | 2.66 µM (active) | 
9 | Oc1ccccc1CN1CC(CNc2cccnc2)C2(C1)CN(c1ccccc1)C2 (stereo not given) | 10.9 µM (active) | 
10 | CC1CCN(C(=O)CSc2nnc3c(n2)[nH]c2ccc(F)cc23)CC1 |  | -11.3%
11 | O=C(Cn1ccn2nc(-c3ccc(F)cc3)c(CO)c2c1=O)Nc1ccc(Cl)cc1F |  | 1.78%
12 | COc1ccc(CNc2ncnc3c2cnn3-c2ccc(C)c(C)c2)cc1 |  | 38.6%
13 | CCC(=O)C1=C(c2ccc(OC)c(OC)c2)N(C(=O)CC)n2c(CC)nnc2S1 | 4.73 µM (active) | 
14 | CCCN(CCC)CCCNC(=S)Nc1ccc2nc(N3CCCC3)cc(C)c2c1 |  | -17.7%
15 | COc1ccc2[nH]c3c(c2c1)CCNC31CCN(C(=O)C(C)(C)C)CC1 |  | 4.8%
16 | COc1nc(N=C(N)N)nc2c(C)cccc12 |  | 6.43%
17 | O=C(C1CC1)N1CCC(c2nc(C3CCOCC3)no2)CC1 |  | 0%
18 | Cc1ccoc1C(=O)Nc1ccc(CC(=O)O)cc1 |  | 32.1%
19 | c1ccc2sc(Sc3ncnc4sccc34)nc2c1 | 0.944 µM (active) | 
20 | COc1cccc(-c2c(C#N)c(N)nc3c2c(C)nn3-c2ccccc2)c1O | 1.5 µM (active) | 

Row | SMILES | Potency | activity change, negative = inhibition
21 | CCc1cccc(-n2c(=O)c3cccnc3n2CC(=O)NCc2ccccc2)c1 | 1.68 µM (active) | 
22 | O=C1CCN(Cc2ccc(F)cc2F)CCCC(c2nc(-c3cnccn3)no2)CCN1 (stereo not given) |  | -24.9%
23 | O=C(NCc1nc(-c2ncccn2)no1)c1csc(-c2cccs2)n1 |  | 8.58%
24 | Cc1ccsc1C(=O)N1CC(Oc2ccc(-c3nc(-c4ccccc4)no3)cc2)C1 |  | 4.37%
25 | Cc1ccc(S(=O)(=O)Nc2cc(=O)[nH]c(SCC(=O)Nc3cccc(C)c3)n2)cc1 |  | 35.4%
26 | O=C(Cc1ccccc1)NCC1CN(Cc2cccc(Cl)c2)CC12CN(c1ccccc1)C2 (stereo not given) |  | 5.28%
27 | O=c1[nH]c(N2CCOCC2)nc2c1CCN(Cc1ccccc1Br)CC2 | 15 µM (active) | 
28 | CC(OC(=O)CCc1cc(C(C)(C)C)c(O)c(C(C)(C)C)c1)C(=O)NC1CC1 (stereo not given) | 4.73 µM (active) | 
29 | COc1cc(NC(=O)Cn2ncc3c(=O)oc4ccccc4c32)cc(OC)c1OC | 2.66 µM (active) | 
30 | CCOc1ccc(-c2cn3c(n2)sc2cc(C(=O)NC(C)C45CC6CC(CC(C6)C4)C5)ccc23)cc1 (stereo not given) | 5.96 µM (active) | 
31 | CCN(CC)CCN1C(=O)c2ccccc2NC1c1ccc(C)cc1 (stereo not given) | 2.99 µM (active) | 
32 | Cc1cccc(CC(=O)N2CCCC(n3cc(-c4nc(-c5ccccc5)no4)nn3)C2)c1 (stereo not given) |  | -19.8%
33 | CC(C)CCN1CCn2c(nn(-c3ccc([N+](=O)[O-])cc3)c2=O)C1 | 17.2 µM (active) | 
34 | O=C(O)c1ccc(N/N=C/c2cn(-c3ccccc3)nc2-c2cccs2)cc1 | 2.66 µM (active) | 
35 | C1CCC(COCCc2noc(C3CNC3)n2)C1 |  | -91.5%
36 | Cc1cnc(CCNC(=O)Cn2c(=O)oc3ccccc32)n1C1CC1 |  | -13.1%
37 | CCN(CC)CCC(c1ccc(OC)cc1)c1c(O)cc(OC)cc1OC (stereo not given) | 6.68 µM (active) | 
38 | COc1ccc(C(=O)Nc2ccc(-c3nc4ncccc4o3)cc2)cc1 |  | -23.5%
39 | COc1ccc(C(=O)Nc2ccc(OCc3cc(=O)n4ccccc4n3)cc2)cc1 |  | 13.9%
40 | Cc1nc2c(c(-c3ccc(O)cc3)n1)CN(Cc1ccc(C(F)(F)F)cc1)CCC2 | 4.22 µM (active) | 

Row | SMILES | Potency | activity change, negative = inhibition
41 | Cc1noc(C)c1-c1cc2c(cc(-c3ccccc3)n2C)c(-c2ccnn2C)n1 | 8.63 µM (active) | 
42 | Cc1c(C#N)c2ccccc2n1CCOc1ccccc1F | 1.68 µM (active) | 
43 | COc1cc2ccccc2cc1C(=O)N1CCCC(C(F)(F)F)C1 (stereo not given) | 5.31 µM (active) | 
44 | CCOC(=O)c1cccc(NC(=O)CCn2c(-c3ccc(F)cc3)cc(C(=O)OCC)c2C)c1 | 0.075 µM (active) | 
45 | O=C(Nc1cc(Cl)ccc1O)c1cc2nc(-c3ccc4c(c3)OCO4)cc(C(F)(F)F)n2n1 | 2.66 µM (active) | 
46 | O=C1CC(c2ccccc2)N(Cc2ccncc2)CCCN(S(=O)(=O)c2cccc(F)c2)CCN1 (stereo not given) | 4.73 µM (active) | 
47 | Cc1ccc(CN2CCCN(Cc3ccncc3)C(c3ccccc3)CC(=O)NCC2)o1 (stereo not given) | 7.5 µM (active) | 
48 | COCCCn1c(=N)c(C(=O)NCC2CCCO2)cc2c(=O)n3cc(C)ccc3nc21 (stereo not given) |  | 20.7%
49 | COc1ccc(OC)c(-n2nnc(-c3nc(-c4cc(OC)c(OC)c(OC)c4)no3)c2C)c1 |  | -13.5%
50 | CC1CCCCN1S(=O)(=O)c1ccc(C(=O)Nc2ccccc2-c2nc3ccccc3[nH]2)cc1 (stereo not given) | 7.5 µM (active) | 
51 | CCN(CC)c1ccc2oc(=O)c(C)nc2c1 | 6.68 µM (active) | 
52 | CNC(=O)[C@H]1C[C@H](Oc2ccccc2)CN1Cc1c[nH]c2ccc(OC)cc12 |  | -11.3%
53 | COC(=O)c1c(NC(=O)/C(C#N)=C/c2ccccc2)sc2c1C(C(=O)OC)CC2 (stereo not given) |  | -16.9%
54 | CNC(=O)[C@@H]1CN(C(=O)c2c[nH]c3ccccc23)C[C@H]1COC |  | -9.93%
55 | O=C1NC(=S)S/C1=C\C=C\c1ccc([N+](=O)[O-])o1 | 5.31 µM (active) | 
56 | Cc1ccc(C(=O)N2CCCn3cc(-c4cccc(C#N)c4)nc32)cc1 |  | -7.37%
57 | COc1ccc(C(=O)Nc2cc(-c3nc4ccccc4s3)ccc2OC)cc1 |  | 21.4%
58 | CN1N=C(C(=O)N2CCc3c([nH]c4ccccc34)C2c2ccccc2Cl)CCC1=O (stereo not given) | 5.31 µM (active) | 
59 | COc1ccc(-c2cc(-c3cccc(OC)c3OC)cn3cncc23)cc1 | 6.85 µM (active) | 
60 | Cc1cc(N2CCN(C)CC2)nc2ccc(NC(=O)c3ccc(Br)o3)cc12 | 6.68 µM (active) | 
